Several values for one entry are separate records, joined by “and”; a condition that tells them apart may be missing. Equal values may be shown once. Where a structure was tested more than once in an assay, its records may differ in their call. Activity calls are given as the source filed them. Rule for the calls: active = hit-call score of the fitted dose curve at least 0.9, where 1 is the maximum; inactive = score below 0.9.

The target of this experiment is Hypoxia-inducible factor 1-alpha (Homo sapiens) (UniProt Q16665). Nature of the experiment: ATG_HIF1a_CIS: Attagene CIS-FACTORIAL HepG2 Assay for human Hypoxia Inducible Factor 1 (HIF1A) (AID 2282951). To be noted: HepG2 Attagene cis-factorial HIF1a reporter transcription; actives raise or lower the signal. As for the experimental part: ATG_CIS is a cell-based, multiplexed-readout assay that uses HepG2, a human liver cell line, with measurements taken at 24 hours after chemical dosing in a 24-well plate.ATG_HIF1a_CIS is one of 52 assay component(s) measured or calculated from the ATG_CIS assay. It is designed to make measurements of mRNA induction, a form of inducible reporter, as detected with fluorescence intensity signals by Reverse transcription polymerase chain reaction (RT-PCR) and Capillary electrophoresis technology.Data from the assay component ATG_HIF1a_CIS was analyzed into 1 assay endpoint. This assay endpoint, ATG_HIF1a_CIS, was analyzed with bidirectional fitting relative to DMSO as the negative control and baseline of activity. Using a type of inducible reporter, measures of mRNA for gain or loss-of-signal activity can be used to understand the reporter gene at the transcription factor-level as they relate to the gene HIF1A. Furthermore, this assay endpoint can be referred to as a primary readout, because this assay has produced multiple assay endpoints where this one serves a reporter gene function. To generalize the intended target to other relatable targets, this assay endpoint is annotated to the dna binding intended target family, where the subfamily is basic helix-loop-helix protein.
Sequence of Hypoxia-inducible factor 1-alpha (Homo sapiens) (Q16665 whole entry, looked up): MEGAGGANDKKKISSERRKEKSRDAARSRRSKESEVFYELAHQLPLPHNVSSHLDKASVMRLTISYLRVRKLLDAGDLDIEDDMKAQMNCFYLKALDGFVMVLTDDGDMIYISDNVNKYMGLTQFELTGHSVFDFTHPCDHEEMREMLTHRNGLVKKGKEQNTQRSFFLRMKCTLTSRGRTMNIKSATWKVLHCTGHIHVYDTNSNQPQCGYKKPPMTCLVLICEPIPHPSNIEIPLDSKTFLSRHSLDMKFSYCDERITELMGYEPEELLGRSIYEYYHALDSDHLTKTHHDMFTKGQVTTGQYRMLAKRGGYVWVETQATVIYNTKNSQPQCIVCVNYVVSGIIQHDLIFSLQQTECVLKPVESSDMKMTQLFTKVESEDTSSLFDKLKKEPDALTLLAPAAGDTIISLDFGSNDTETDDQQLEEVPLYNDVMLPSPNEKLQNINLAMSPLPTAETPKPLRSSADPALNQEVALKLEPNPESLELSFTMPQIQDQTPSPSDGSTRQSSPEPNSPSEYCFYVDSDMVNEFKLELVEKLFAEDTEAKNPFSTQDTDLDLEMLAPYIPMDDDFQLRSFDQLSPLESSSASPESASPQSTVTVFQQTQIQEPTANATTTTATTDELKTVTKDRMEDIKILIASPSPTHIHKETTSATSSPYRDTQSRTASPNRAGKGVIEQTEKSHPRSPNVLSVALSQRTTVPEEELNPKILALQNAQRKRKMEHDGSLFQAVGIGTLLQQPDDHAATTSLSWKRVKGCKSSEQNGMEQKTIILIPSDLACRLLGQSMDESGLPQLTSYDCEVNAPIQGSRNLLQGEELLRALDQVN
Human liver HepG2 cells are transiently transfected with multiple reporter transcription units (MRTUs) in 6-well plates using FuGene 6 reagent (Roche; 3 ml FuGene/1 mg DNA). The MRTU constructs are regulated by a cis-regulating element (promoter). […] A major difference between the CIS and TRANS system is that in CIS activities of endogenous TFs are measured, whereas the TRANS assay evaluates changes in activities of exogenous, chimeric NR-Gal4 proteins. […] At the end of 24 hour incubation, total RNA was isolated using TriZol reagent (Invitrogen). The isolated RNA is then reverse-transcribed using oligo(dT) primer and Mo-MLV reverse transcriptase (Invitrogen) with DNAse I (Ambion) treatment for 30 min. The one-tenth of the produced cDNA was amplified by PCR using Taq DNA polymerase (Invitrogen) and two reporter sequence-specific primers. The PCR products were fluorescently labeled by primer extension with 6-arboxyfluorescein (6-FAM) 5'-labeled reporter sequence-specific primer (2 min at 95 C, 20 s at 68 C and 10 min at 72 C) and these products were digested with 5U of HpaI (New England Biolabs) for 2h at 37 C. The fragments were purified using Qiaquick PCR columns (Qiagen), analyzed on an ABI 3130xL genetic analyzer (Applied Biosystems) with peak positions identified by using a set of X-rhodamine (ROX)-labeled MapMarker1000 molecular weight standards (BioVentures). The raw capillary electrophoresis data was processed using Attagraph software (Attagene).
With `c1cc2ccc3cccc4ccc(c1)c2c34`, the result was inactive.
The same measure, in the same setting: under `CCCCCCOC(=O)c1ccccc1C(=O)OCCCCCC` stands “inactive”; under `C[C@]12CCC(=O)C=C1CC[C@@H]1[C@@H]2CC[C@@]2(C)[C@H]1CC[C@]2(C)O`, “inactive”; under `Cc1ccc(O)c(C)c1`, “inactive”.
Take `CCOCCOC(C)=O`: the compound was classed as inactive.
Turning to `Clc1ccc(C(Cl)(Cl)Cl)cc1`, the compound was classed as inactive.
As for `O=C(O)C(F)(F)C(F)(F)C(F)(F)C(F)(F)C(F)(F)C(F)(F)C(F)(F)C(F)(F)C(F)(F)F`, the AC50 is 26.6 µM (active) and the compound was called inactive.
The like results for `O=C(O)C(F)(F)C(F)(F)C(F)(F)C(F)(F)C(F)(F)C(F)(F)C(F)(F)C(F)(F)F` were, in that order, 50 µM (active) and “inactive”.
Turning to `CCCCCCCCCc1ccc(O)cc1`, the compound was called inactive and the concentration at half-maximal activity (AC50) was 178 µM (active).
`Cc1cccc([N+](=O)[O-])c1`: the AC50 was 181 µM (active).
Consider `OCC(O)CO`, for which the compound was classed as inactive.
Same read-out and setting: next, `Cc1cc(-c2ccc(N)c(C)c2)ccc1N`: “inactive”; `ClC1=C(Cl)[C@]2(Cl)[C@@H]3[C@@H]4C[C@@H]([C@H]5O[C@@H]45)[C@@H]3[C@@]1(Cl)C2(Cl)Cl`: “inactive”.
With `Clc1ccc(C(c2ccccc2Cl)C(Cl)(Cl)Cl)cc1` (stereo not given), the AC50 is 18.4 µM (active) and the compound was classed as inactive.
Turning to `C=CC(N)=O`, the AC50 was 26 µM (active).
Turning to `CN(C)CCO`, the call was inactive.
On the same count and under the same terms, next, `Oc1ccc(Cl)cc1Cl`: “inactive”; `CCOP(=S)(OCC)SCSC(C)(C)C`: “inactive”; `CC1=C2C[C@H]3[C@@H](CC=C4C[C@@H](O)CC[C@@]43C)[C@@H]2CC[C@]12O[C@@H]1C[C@H](C)CN[C@H]1[C@H]2C`: “inactive”.
As to `O=C(NC(=O)c1c(F)cccc1F)Nc1cc(Cl)c(OC(F)(F)C(F)F)c(Cl)c1`, the call was inactive.
Still for that read-out and setting: under `N#Cc1ccc(N(CC(N)=O)CC(F)(F)F)cc1C(F)(F)F` stands “inactive”.
Still for that read-out and setting: next, `CCCN(CCC)N=O`: “inactive”; `O=S(=O)(O)C(F)(F)C(F)(F)C(F)(F)C(F)(F)F`: “inactive”; `Oc1ccc(C(c2ccc(O)cc2)(C(F)(F)F)C(F)(F)F)cc1`: “inactive”.
On the same count and under the same terms, under `CO/C=C(/C(=O)OC)c1ccccc1COc1cccc(C(F)(F)F)n1` stands “inactive”.
For `CC(c1ccc(O)cc1)(c1ccc(O)cc1)c1ccc(O)cc1`, the AC50 was 13.8 µM (active).
For the compound `CCC(C)c1cc([N+](=O)[O-])cc([N+](=O)[O-])c1O` (stereo not given), the compound was classed as inactive.
Regarding `CCC(C)(c1ccc(O)cc1)c1ccc(O)cc1`, the AC50 was 75.9 nM (active) and 26.2 µM (active); the outcome was inactive.
Turning to `Nc1ccc(-c2ccc(N)cc2)cc1`, the compound was called inactive.
On the same count and under the same terms, next, `CC(C)C(=O)OCC(C)(C)C(OC(=O)C(C)C)C(C)C` (stereo not given): “inactive”.
In the case of `CCNc1nc(NC(C)C)nc(SC)n1`, the result was inactive.
As to `O=NN(c1ccccc1)c1ccccc1`, the call was inactive.
`NS(=O)(=O)C(F)(F)C(F)(F)C(F)(F)C(F)(F)C(F)(F)C(F)(F)C(F)(F)C(F)(F)F`: the AC50 is 8.26 µM (active) and the call was inactive.
As to `O=C(NC(=O)c1cc(F)c(F)cc1Cl)Nc1cc(F)ccc1N1CCC(C(=O)O)CC1`, the call was inactive.
